As usually defined, the Inhibition is the percentage by which the read-out fell short of the control. Higher therefore signals a response far below the control.

Format in all cases: functional
The test system of experiment [1] is Plasmodium falciparum. The experiment can be described thus: GSK_TCMDC: Inhibition of Plasmodium falciparum 3D7 in whole red blood cells, using parasite LDH activity as an index of growth. Test compounds present at 2uM.
In experiment [2] the test system is Plasmodium falciparum. The experiment can be described thus: GSK_TCMDC: Inhibition of Plasmodium falciparum Dd2 in whole red blood cells, using parasite LDH activity as an index of growth. Test compounds present at 2uM.
Another experiment relates to HepG2. The experiment in a line: GSK_TCMDC: Percent inhibition of human HepG2 cell line. Test compounds present at 10uM.

Non-standard residues stand in square brackets, D forms with d. Residues, ends and D or L forms follow the SMILES beside them. *: point of attachment. Butanoyl(4-(4-HOPh)) = O=C(CCCc1ccc(O)cc1)*

Take `CC(C)(C)OC(=O)Cn1cnc2cc(NC(=O)c3cc([N+](=O)[O-])cc([N+](=O)[O-])c3)ccc21`: the Inhibition in the experiment on Plasmodium falciparum [1] was found to be 100%; with Plasmodium falciparum [2], 97%; in the experiment on HepG2, 11%.

`Cc1ccc(Nc2ccnc(Nc3ccc(F)c(Cl)c3)n2)cc1O.Cl`: the Inhibition with Plasmodium falciparum [1] came out at 100%; in the experiment with Plasmodium falciparum [2], 52%; in the experiment with HepG2 it was 9%.

With `COc1ccc(CNCCc2cccs2)cc1-c1ccc(OC)c(S(=O)(=O)NCCN2CCCC2)c1.O=C(O)C(F)(F)F`, the figures for the Inhibition in the experiment on Plasmodium falciparum [1], in the experiment on Plasmodium falciparum [2] and in the experiment with HepG2 were 96%, 19% and 16%, respectively.

On to `CCn1ccc2c(N3CCCC3=O)cc(C(=O)N[C@@H](Cc3ccccc3)[C@H](O)CNC3CCCCC3)cc21`, for which the Inhibition in the experiment on Plasmodium falciparum [1] was 99%; with Plasmodium falciparum [2] it was 98%; in the experiment with HepG2 it was 12%.

As to `CN1CCCN(Cc2ccc(-c3ccc(NC(=O)c4cccc(C#N)c4)cc3)cc2)CC1.O=C(O)C(F)(F)F`, the Inhibition in the experiment on Plasmodium falciparum [1] worked out at 97%; in the experiment with Plasmodium falciparum [2] it was 67%; in the experiment with HepG2, 46%.

Take `CCN(CC)CCN(CCCc1ccc(-c2ccc(C(F)(F)F)cc2)cc1)C(=O)Cn1c(CCc2cccc(F)c2F)nc(=O)c2ccccc21.O=C(O)C(O)C(O)C(=O)O`: the Inhibition came to 100% in the experiment with Plasmodium falciparum [1], 49% in the experiment on Plasmodium falciparum [2] and 37% in the experiment with HepG2.

Take `COc1ccc(NC(=O)Nc2nc(-c3ccc(Cl)c(C)c3)cs2)cc1N1CCN(C)CC1.Cl`: the Inhibition with Plasmodium falciparum [1] came out at 99%; in the experiment with Plasmodium falciparum [2], 89%; with HepG2, 9%.

On to `Br.CCCC1N=C(N)N=C(N)N1c1cccc([N+](=O)[O-])c1` (stereo not given), for which the Inhibition came out at 96% with Plasmodium falciparum [1], 1% in the experiment with Plasmodium falciparum [2] and 0% with HepG2.

`CC(C)(C)C(=O)Oc1ccc(CC2NCCc3cc(OC(=O)C(C)(C)C)c(OC(=O)C(C)(C)C)cc32)cc1OC(=O)C(C)(C)C` (stereo not given): the values for the Inhibition in the experiment on Plasmodium falciparum [1], in the experiment with Plasmodium falciparum [2] and in the experiment on HepG2 were 97%, 96% and 3%, respectively.

Consider `Nc1ccc(-c2nc3cc(-c4ccc5[nH]c(-c6ccc(N)cc6)nc5c4)ccc3[nH]2)cc1`, for which the Inhibition stood at 100% in the experiment on Plasmodium falciparum [1], 96% in the experiment with Plasmodium falciparum [2] and 45% in the experiment with HepG2.

Consider `OC(CNCCc1ccccc1)Cn1c2ccc(Cl)cc2c2cc(Cl)ccc21` (stereo not given), for which the Inhibition in the experiment with Plasmodium falciparum [1] is given as 98%; in the experiment on Plasmodium falciparum [2] it was 96%; with HepG2 it was 53%.

For the compound `CN1CCN(c2cc3c(cc2Cl)CCN3C(=O)Cc2ccc(Cl)c(NC(=O)Nc3cccc(C#N)c3)c2)CC1`, the figures for the Inhibition in the experiment with Plasmodium falciparum [1], in the experiment with Plasmodium falciparum [2] and in the experiment on HepG2 were 99%, 40% and 0%, respectively.

For `O=C(Nc1ccc(-c2cccc(-c3nc4cc(F)ccc4[nH]3)c2)cc1)Nc1ccsc1`, the Inhibition in the experiment on Plasmodium falciparum [1] is 100%; with Plasmodium falciparum [2], 51%; in the experiment with HepG2, 34%.

On to `Cc1nc(N)nc(N)c1CCCOc1ccccc1Cl`, for which the Inhibition worked out at 98% in the experiment on Plasmodium falciparum [1], 5% in the experiment with Plasmodium falciparum [2] and 40% with HepG2.

As to `O=C1Nc2cccc3c2C1(CCCCN1CCC(c2c(-c4ccccc4)[nH]c4ccccc24)CC1)CCC3` (stereo not given), the results for the Inhibition with Plasmodium falciparum [1], in the experiment with Plasmodium falciparum [2] and with HepG2 were 84%, 33% and 18%, respectively.

For `O=C(Nc1ccccc1F)NC1CCN(c2ccnc(Nc3ccc(F)cc3)n2)CC1`, the Inhibition was found to be 99% in the experiment with Plasmodium falciparum [1], 63% in the experiment on Plasmodium falciparum [2] and 13% in the experiment on HepG2.

With `CC(C)Cc1cn(-c2nc(-c3nc4ccccc4[nH]3)cs2)c2ccncc12.Cl`, the Inhibition was determined as 100% in the experiment on Plasmodium falciparum [1], 99% in the experiment with Plasmodium falciparum [2] and 34% in the experiment with HepG2.

For the compound `CN(C(=O)c1nn(-c2ccccn2)c2nccc(-c3cccs3)c12)C1CCCCC1`, the Inhibition with Plasmodium falciparum [1] is 87%; in the experiment on Plasmodium falciparum [2], 1%; in the experiment with HepG2, 4%.

Take `Cl.Cl.N=C(N)Nc1ccc(Cc2ccc(NC(=N)N)cc2)cc1`: the figures for the Inhibition in the experiment with Plasmodium falciparum [1], with Plasmodium falciparum [2] and in the experiment on HepG2 were 93%, 94% and 35%, respectively.

Take `O=C(C=Cc1ccc(Cl)c(Cl)c1)NCCCCCN1CCCC(CCCNS(=O)(=O)c2cccc(C(F)(F)F)c2)C1` (stereo not given): the Inhibition with Plasmodium falciparum [1] was found to be 94%; in the experiment on Plasmodium falciparum [2], 33%; with HepG2, 81%.

As to `O=C(NCC(=O)N1CCC[C@H]1C(=O)O)[C@@H](Cc1ccccc1)NC(=O)[C@@H]1CCCN1C(=O)CCCc1ccc(O)cc1` ({Butanoyl(4-(4-HOPh))}-P[dF]GP-OH), the figures for the Inhibition in the experiment with Plasmodium falciparum [1], with Plasmodium falciparum [2] and in the experiment on HepG2 were 81%, 1% and 1%, respectively.

For `COc1nc2c(CCN3CC[C@H](NCc4cc(C#N)c5c(c4)CCO5)[C@H](O)C3)ccnc2cc1F`, the Inhibition in the experiment on Plasmodium falciparum [1] was 99%; with Plasmodium falciparum [2], 71%; in the experiment with HepG2, 31%.

Turning to `COc1ccc2c(c1)CC1CN(CCCCNC(=O)c3ccc(NC(=O)c4cc(Cl)cc(Cl)c4)cc3)CCN1C2` (stereo not given), the Inhibition in the experiment on Plasmodium falciparum [1] stood at 100%; in the experiment with Plasmodium falciparum [2], 57%; with HepG2, 7%.

On to `CCOC(=O)c1c(-c2ccccc2)nc2c(sc3ccccc32)c1O`, for which the Inhibition in the experiment with Plasmodium falciparum [1] came out at 97%; in the experiment with Plasmodium falciparum [2], 65%; in the experiment on HepG2, 2%.

Consider `CC1CN(Cc2cccc(F)c2)CCN1c1ccc(NC(=O)c2ccc(F)cc2)cc1.O=C(O)C(F)(F)F` (stereo not given), for which the Inhibition with Plasmodium falciparum [1] is reported as 96%; with Plasmodium falciparum [2] it was 92%; in the experiment on HepG2, 0%.

Turning to `COc1ccc(-c2cnc(N)c(-c3nc4cc(Br)ccc4[nH]3)c2)cc1.O=C(O)C(F)(F)F`, the Inhibition in the experiment with Plasmodium falciparum [1] was 100%; in the experiment with Plasmodium falciparum [2] it was 3%; with HepG2, 42%.

Regarding `N#Cc1cccc(-c2nc(NCc3cccc(C(F)(F)F)c3)nn2-c2cccc(C(F)(F)F)c2)c1`, the results for the Inhibition with Plasmodium falciparum [1], in the experiment with Plasmodium falciparum [2] and in the experiment with HepG2 were 94%, 88% and 12%, respectively.

On to `COc1ccc(OCC(O)CN(Cc2ccccc2OC)C(=O)Nc2ccc(Br)cc2)cc1` (stereo not given), for which the Inhibition in the experiment with Plasmodium falciparum [1] was determined as 97%; with Plasmodium falciparum [2] it was 2%; in the experiment with HepG2, 8%.

`O=C(Nc1cc(Cl)cc(Cl)c1)c1cc(Cl)c(=O)n(Cc2ccc(Cl)cc2)c1`: the figures for the Inhibition in the experiment with Plasmodium falciparum [1], with Plasmodium falciparum [2] and with HepG2 were 89%, 57% and 7%, respectively.

For the compound `N#Cc1ccc2c(c1)CN(C1CCC(NC(=O)c3cc(-c4ccc(Cl)cc4)cs3)CC1)CCC2` (stereo not given), the Inhibition turned out to be 100% in the experiment on Plasmodium falciparum [1], 99% in the experiment on Plasmodium falciparum [2] and 36% in the experiment on HepG2.

The values above are taken from ChEMBL document CHEMBL1157539, “Thousands of chemical starting points for antimalarial lead identification” (Nature, 2010).
